The list is not random: actives were taken first. Their share in the collection is about 2.4%.
PREPL inh: inhibits the human prolyl oligopeptidase-like enzyme; AID 2751; actives 0.68% (n = 320,000); inhibition, % at 5.96 µM; recombinant PREPL, fluorescence polarization activity-based probe; Q4J6C6;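 note: 0% = enzyme with DMSO and 100% = wells lacking enzyme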
NadD inh: blocks S. aureus nicotinate mononucleotide adenylyltransferase; actives 0.78% (n = 360,000); inhibition, % at 20 µM; purified NadD enzyme, colorimetric absorbance read-out; in the data active = inhibition above about 26%
PP1 inh: PP1-alpha (human) inhibition in PP5 counter-screen; inhibition, % at 6.7 µM; actives 0.9% (n = 320,000); purified PP1alpha, OMFP fluorescence; P62136;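 active = inhibition above the mean inhibition of all tested compounds plus 3 SD, computed separately for each screening campaign, cut at about 15% in these data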
Target sequence (P62136 whole entry, looked up): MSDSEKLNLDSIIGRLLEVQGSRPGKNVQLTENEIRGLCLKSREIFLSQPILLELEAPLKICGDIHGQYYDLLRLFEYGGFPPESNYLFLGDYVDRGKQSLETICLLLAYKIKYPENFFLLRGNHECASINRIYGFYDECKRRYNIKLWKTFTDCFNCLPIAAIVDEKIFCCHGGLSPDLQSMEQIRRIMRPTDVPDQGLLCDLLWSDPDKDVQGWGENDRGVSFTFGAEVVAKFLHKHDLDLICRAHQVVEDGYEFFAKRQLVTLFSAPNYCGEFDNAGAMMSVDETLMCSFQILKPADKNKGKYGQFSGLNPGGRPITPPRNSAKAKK
PP5 inh: PP5 (human) phosphatase inhibition | actives 0.18% (n = 320,000) | AID 1987 | P53041 | purified PP5c, OMFP substrate fluorescence | inhibition, % at 6.7 µM;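 active = inhibition above the campaign's mean inhibition across all tested compounds plus 3 SD, cut at about 9.5% in these data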;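 note: 0% = DMSO only and 100% = 100 µM cantharidin control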
Rpn11 block: inhibitors of human proteasome Rpn11. human 26S proteasome, Ub4-pepOG fluorescence polarization; 20S core pre-blocked with epoxomicin. O00487. actives 0.59% (n = 360,000). AID 588493. inhibition, % at 20 µM;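 active = inhibition at 20 µM, scaled to each plate's controls, above about 33%, limit read from the data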
Target sequence (O00487 whole entry, looked up): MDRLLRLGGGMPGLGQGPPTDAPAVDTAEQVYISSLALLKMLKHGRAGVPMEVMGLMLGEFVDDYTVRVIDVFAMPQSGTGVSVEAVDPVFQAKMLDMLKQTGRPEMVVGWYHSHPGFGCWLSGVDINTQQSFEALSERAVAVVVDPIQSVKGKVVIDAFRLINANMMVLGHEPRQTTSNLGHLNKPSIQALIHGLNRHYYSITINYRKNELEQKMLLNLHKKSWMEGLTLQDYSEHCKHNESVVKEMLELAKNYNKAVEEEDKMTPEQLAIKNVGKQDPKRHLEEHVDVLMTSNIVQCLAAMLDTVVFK
PP1 inh confirm: human PP1 phosphatase inhibition, confirmation. purified PP1alpha, OMFP substrate fluorescence. inhibition, % at 6.7 µM. actives 52% (n = 1,900). shares compounds with PP1 inh;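 active = mean PP1 inhibition above a set limit taken from the earlier primary screen, cut at about 15% in these data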
PP5 inh counter: counter-screen for PP1 inhibitors: human PP5 phosphatase inhibition. shares compounds with PP1 inh. inhibition, % at 6.7 µM. purified PP5c, OMFP fluorescence. actives 4% (n = 1,900);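 active = mean PP5 inhibition over triplicate wells above about 9.5% taken from the earlier PP1 screen, limit read from the data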
PREPL inh cf: confirmation of human PREPL enzyme inhibitors. shares compounds with PREPL inh. recombinant PREPL, fluorescence polarization activity probe. inhibition, % at 5.96 µM. actives 67% (n = 2,000). AID 2803;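 note: 0% = protein with DMSO and 100% = wells lacking protein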
Rpn11 confirm: confirmation of human proteasome Rpn11 inhibitors; actives 29% (n = 1,900); inhibition, % at 20 µM; purified human 26S proteasome, Ub4-pepOG fluorescence polarization; proteasome pretreated with epoxomicin; shares compounds with Rpn11 block; in the data active = inhibition above about 40%
MMP-2 counter: MMP-2 (human) inhibition counter-screen; shares compounds with Rpn11 block; recombinant MMP-2, FRET peptide cleavage fluorescence; AID 602330; actives 4% (n = 1,900); inhibition, % at 20 µM; in the data active = inhibition above about 40%;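 note: human MMP-2 activated beforehand with APMA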
Thrombin FP: counter-screen for RPN11 inhibitors: inhibition of bovine thrombin. shares compounds with Rpn11 block. bovine thrombin cleavage of Ub4-pepOG, fluorescence polarization. inhibition, % at 20 µM. actives 13% (n = 1,900);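 active = mean inhibition at least 40% at 20 µM, or signal 3 deviations below plate average, so some actives read negative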;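 note: plate controls were thrombin with DMSO for no effect and buffer wells lacking thrombin for full effect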
NadD inh conf: confirmation of Staphylococcus aureus NadD inhibitors; actives 13% (n = 2,000); purified S. aureus NadD, colorimetric enzyme assay; shares compounds with NadD inh; inhibition, % at 20 µM; in the data active = inhibition mostly above about 42%, no sharp cut-off; inactive = mostly below about 42%
* hit, by the source's call; x = no result shown. Cut-off read from the data, not from the text of the source, unless noted: active = inhibition above about 43%; inactive = the rest.

SMILES | PREPL inh | NadD inh | PP1 inh | PP5 inh | Rpn11 block | PP1 inh confirm | PP5 inh counter | NadD inh conf | others
Cc1c(NC(=O)CSc2ccc3ccccc3n2)c(=O)n(-c2ccccc2)n1C | 9 | -4 | -3 | -1 | -1 | x | x | x
COc1cccc2cc(/C(C)=N/Nc3nc(-c4cc(C)ccc4C)cs3)c(=O)oc12 | 2 | 34* | 20* | 1 | 14 | 19* | 1 | 20
COc1ccccc1OCC(=O)Nc1ccc(N2CCCCC2)cc1 | 8 | -3 | 1 | -3 | 30 | x | x | x
O=C(/C=C/c1ccco1)NC(=S)Nc1cccc(-c2nc3ccccc3s2)c1 | -9 | 62* | 24* | 3 | 32 | 10 | 1 | 13
CC(=O)N1CCN(C(=O)CNC(=O)c2ccc(C)s2)CC1 | x | -6 | x | x | -3 | x | x | x
N#Cc1c(NC(=O)CSc2nc(N)cc(=O)[nH]2)sc2c1CCCC2 | 7 | 5 | -1 | -1 | 5 | x | x | x
Cc1ccc(NC(=O)NNC(=O)c2ccc3c(c2)NC(=O)C(C)(C)O3)cc1 | 13 | -8 | 0 | 1 | 3 | x | x | x
COc1ccc(C(=O)Nc2ccc(N3CCCC3)cc2)cc1 | 41 | 40* | 29* | 5 | 43* | -7 | -5 | 0 | Rpn11 confirm=13;MMP-2 counter=-10;Thrombin FP=-6
COCC(=O)Nc1ccc([N+](=O)[O-])cc1C | 12 | -4 | -4 | -1 | -7 | x | x | x
Nc1cc(=O)[nH]c(SCC(=O)N2N=C(c3ccc(Cl)cc3)CC2c2ccco2)n1 (centres undefined) | -14 | 28 | 20* | 4 | 44* | 10 | -4 | x | Rpn11 confirm=3;MMP-2 counter=-40;Thrombin FP=-6
CCOc1ccc(CCNC(=O)COC(=O)c2cc([N+](=O)[O-])ccc2N2CCOCC2)cc1OCC | 0 | 1 | -4 | -4 | 7 | x | x | x
COc1ccc(-n2c(SCC(=O)Nc3sc4c(c3C#N)CCCC4)nnc2-c2ccccc2OC)cc1 | 14 | 41* | 18* | 3 | 5 | 4 | -1 | 45
c1ccc(-c2cc(-c3nnc4n3N=C(c3ccc5ccccc5c3)CS4)[nH]n2)cc1 | -16 | 55* | 30* | 5 | 6 | 23* | -2 | 4
O=C(CSC(=S)N1CCCCC1)Nc1nc(-c2ccccc2)c(-c2ccccc2)o1 | 4 | 16 | 4 | 5 | -4 | x | x | x
CCN(CC)Cc1c(O)ccc2occ(C(=O)c3ccc(OC)cc3)c12 | 43 | -1 | -2 | -2 | -5 | x | x | x
O=C(Nc1ccc2oc(-c3ccncc3)nc2c1)c1ccc2c(c1)OCCO2 | 19 | 0 | 15 | 3 | 31 | x | x | x
CCN(CC)CCOC(=O)c1ccc(N/C=C(/C#N)c2nc(-c3ccc4c(c3)OCO4)cs2)cc1 | 23 | 24 | 65* | 0 | 86* | 39* | 0 | x | Rpn11 confirm=153*;MMP-2 counter=-152;Thrombin FP=71*
O=C1N/C(=C/c2ccc(N3CCCC3)cc2)C(=O)N1c1ccccc1 | 5 | 9 | 23* | 4 | 41* | 11 | -3 | x | Rpn11 confirm=3;MMP-2 counter=-20;Thrombin FP=-7
Cc1ccc(C(=O)N/C(=C/c2ccco2)C(=O)Nc2cccc(C)c2)cc1 | 7 | -5 | 0 | 2 | 25 | x | x | x
CC1=Nc2nc(N3CCCCC3)c(C#N)c3c4c(nc(c23)N1)N(c1ccc(C(C)C)cc1)C(=O)C4 | 99* | 63* | 20* | 1 | 31 | 16* | -1 | 12 | PREPL inh cf=72*
CCN(CC)C(=O)CSc1ncnc2c(-c3cccs3)nsc12 | 4 | 34* | 25* | 3 | 13 | 6 | -3 | 56*
NC(=O)[C@H]1CC2(CC(c3cccc(NC(=O)CC(c4ccccc4)c4ccccc4)c3)=NO2)CN1C(=O)c1ccccc1C(=O)c1ccccc1 (some centres undefined) | -3 | 44* | 19* | 3 | 7 | 12 | 0 | 30
O=C(Nc1ccc(N2CCCC2)cc1)c1cc(Br)ccc1Cl | 31 | 41* | 33* | 1 | 9 | 0 | -2 | 55*
COc1ccc(C(=O)COC(=O)C(CCSC)NC(=O)COc2ccccc2)cc1 (centres undefined) | -3 | -2 | -2 | -1 | 5 | x | x | x
CC1CCCN(C(=O)c2ccc(-c3ccccc3Cl)o2)C1 (centres undefined) | -3 | 3 | -1 | 5 | -4 | x | x | x
SMILES | PREPL inh | NadD inh | PP1 inh | PP5 inh | Rpn11 block | PP1 inh confirm | PP5 inh counter | NadD inh conf | others
O=c1[nH]c(C2CCN(S(=O)(=O)c3ccccc3F)CC2)nc2c1nnn2Cc1ccc2c(c1)OCCO2 | -9 | 23 | -1 | 0 | -1 | x | x | x
C#CCOCCOCCOCCNc1nc(N2CCN(C(=O)CCCCCCCCCCNC(=O)[C@H](CCCCN)n3cc(CCO)nn3)CC2)nc(N2CCN(C(=O)CCCCCCCCCCNC(=O)[C@H](CCCCN)n3cc(CCO)nn3)CC2)n1 | 58* | 9 | 18* | 1 | 8 | -15 | -4 | x | PREPL inh cf=47*
CCc1c(C)c2cc(Cl)c(O)c(CN3CCCC3)c2oc1=O | x | 7 | x | x | -19 | x | x | x
Cc1ccc(-n2c(O)c(/C=N/Nc3ccc(S(=O)(=O)N4CCOCC4)cc3[N+](=O)[O-])c3ccccc3c2=O)c(C)c1 | 28 | 43* | 18* | 2 | 13 | 18* | 5 | 26
CCCOc1ccc(/C=N/Nc2ccccc2[N+](=O)[O-])c(O)c1 | 11 | 4 | -1 | 3 | -5 | x | x | x
O=C(N/N=C/c1ccc(F)cc1)c1cc(-c2ccco2)nc2ccccc12 | 7 | 45* | 19* | 0 | 27 | 13 | 2 | 81*
O=C(N/N=C/c1ccc([N+](=O)[O-])o1)c1cc(-c2ccc(-c3ccccc3)cc2)nc2ccccc12 | 17 | 70* | 27* | 4 | 5 | 29* | 4 | 10
Cc1cccc(C(=O)N=c2c(C#N)cc3c(=O)n4cccc(C)c4nc3n2Cc2ccco2)c1 | -3 | 42* | 25* | 3 | -20 | 7 | -1 | 30
NC(=O)/C(=N\OC(=O)c1ccco1)c1nc(-c2ccc(Br)cc2)cs1 | 10 | 30* | 27* | 5 | 1 | 6 | -2 | 49*
